Bioassay records as filed in PubChem.
Most compounds without a hit are left out; they make up all but 4% or so of the library.
tim10-1 inh: tim10-1 yeast growth inhibition; inhibition, % at 20 µM; 330,000 tested, 2.2% active; AID 463190; S. cerevisiae tim10-1 ts strain growth, BacTiter-Glo, 24 h;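 active means inhibition of at least 40%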;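 further: mutant grown at 25 °C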
TIM10 inh: growth inhibitors of TIM10 yeast strain. S. cerevisiae TIM10 strain growth, BacTiter-Glo luminescence, 24 h. inhibition, % at 10 µM. 330,000 tested, 1.4% active;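 active means inhibition of 40% or more at the single tested concentration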;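 further: wild-type TIM10 isogenic control strain grown at permissive 25 °C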
tim23-1 inh: inhibits growth of tim23-1 mutant yeast; 330,000 tested, 1.3% active; S. cerevisiae tim23-1 growth, BacTiter-Glo luminescence, 24 h; inhibition, % at 20 µM;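 active means growth inhibition of the mutant yeast at or above 50%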;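 further: temperature-sensitive mutant grown at 25 °C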
NLRP3 yeast inh: blocks the NALP3 inflammasome reconstituted in yeast; Yeast reconstituted NLRP3/ASC/caspase-1, beta-gal luminescence, 24 h; inhibition, % at 10 µM; 330,000 tested, 0.39% active;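 active means inhibition of 50% or more; inactive means inhibition below 50%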
NALP1 inh: inhibitors of NALP1 inflammasome in yeast. S. cerevisiae NALP1/ASC/caspase-1 growth, X-gal OD620, 72 h. inhibition, % at 10 µM. 280,000 tested, 0.61% active; in the data active means inhibition mostly above about 24%, no sharp cut-off; inactive means mostly below about 32%
tim10-1 confirm: confirmation of tim10-1 mutant yeast growth inhibitors. 7,400 tested, 56% active. AID 463213. shares compounds with tim10-1 inh. S. cerevisiae tim10-1 ts strain growth, BacTiter-Glo, 24 h. inhibition, % at 20 µM;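 active means inhibition of yeast growth at or above a set limit in either of two repeat tests at 20 µM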;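 further: tim10-1 mutant grown at permissive 25 °C to find synthetic lethal compounds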
Hits are given with their value.

`CC(C)=C1C2CCC1C(C(=O)NCCc1ccccc1)C2C(=O)O` (centres undefined) gave tim10-1 inh 44, TIM10 inh inactive, tim23-1 inh inactive, NLRP3 yeast inh inactive, NALP1 inh inactive and tim10-1 confirm inactive.
O=C(NC(=S)Nc1ccccc1N1CCCC1)c1ccc([N+](=O)[O-])cc1 was read as tim10-1 inh 57, TIM10 inh inactive, tim23-1 inh inactive, NLRP3 yeast inh inactive, NALP1 inh inactive and tim10-1 confirm 42.
Screening Cc1sc2ncnc(N3CCN(C(=O)c4ccco4)CC3)c2c1C returned tim10-1 inh inactive, TIM10 inh inactive, tim23-1 inh inactive, NLRP3 yeast inh inactive and NALP1 inh inactive.
CCOc1ccc2c(c1)/C(=N/N1C(=O)c3ccccc3C1=O)C(=O)N2 was read as tim10-1 inh inactive, TIM10 inh inactive, tim23-1 inh inactive, NLRP3 yeast inh inactive and NALP1 inh inactive.
`COc1cc(C(c2c(C)[nH][nH]c2=O)c2c(C)[nH][nH]c2=O)ccc1OC(C)C` gave tim10-1 inh 40, TIM10 inh inactive, tim23-1 inh inactive, NLRP3 yeast inh inactive, NALP1 inh inactive and tim10-1 confirm 42.
Screening COC(=O)Nc1ccc(S(=O)(=O)N2CCCC(C(=O)NCC3CCCO3)C2)cc1 (centres undefined) returned tim10-1 inh inactive, TIM10 inh inactive, tim23-1 inh inactive and NLRP3 yeast inh inactive.
Cc1cc(NC(=O)Cn2cc([N+](=O)[O-])cn2)no1 was read as tim10-1 inh inactive, TIM10 inh inactive, tim23-1 inh inactive, NLRP3 yeast inh inactive and NALP1 inh inactive.
`Cc1cccc(C(=O)N[C@H](C(=O)Nc2nccs2)C(C)C)c1` gave tim10-1 inh inactive, TIM10 inh inactive, tim23-1 inh inactive, NLRP3 yeast inh inactive and NALP1 inh inactive.
`Cc1cccc(C)c1N(Cc1ccccc1F)S(C)(=O)=O` gave tim10-1 inh inactive, TIM10 inh inactive, tim23-1 inh inactive, NLRP3 yeast inh inactive and NALP1 inh inactive.
Screening NS(=O)(=O)c1cccc(NC(=O)COC(=O)COc2ccc3ccccc3c2)c1 returned tim10-1 inh inactive, TIM10 inh inactive, tim23-1 inh inactive, NLRP3 yeast inh inactive and NALP1 inh inactive.
`CC(C)N(CCNC(=O)c1oc(=O)c2ccccc2c1-c1ccccc1)Cc1ccco1` gave tim10-1 inh inactive, TIM10 inh inactive, tim23-1 inh inactive, NLRP3 yeast inh inactive and NALP1 inh inactive.
Screening CCc1ccc(C(=O)COC(=O)CNC(=O)COc2ccccc2)cc1 returned tim10-1 inh 42, TIM10 inh inactive, tim23-1 inh inactive, NLRP3 yeast inh inactive, NALP1 inh inactive and tim10-1 confirm inactive.
Screening O=C(Cc1ccc(F)cc1)Oc1ccc(C(=S)N2CCCC2)cc1 returned tim10-1 inh inactive, TIM10 inh inactive, tim23-1 inh inactive, NLRP3 yeast inh inactive and NALP1 inh inactive.
For O=[N+]([O-])/C(C(Cl)=C(Cl)Cl)=C(\Sc1ccccc1)N1CCCCC1 the results were tim10-1 inh 44, TIM10 inh inactive, tim23-1 inh inactive, NLRP3 yeast inh inactive, NALP1 inh inactive and tim10-1 confirm 35.
For Cc1cc2nc(-c3ccc[nH]c3=O)[nH]c2cc1C the results were tim10-1 inh 47, TIM10 inh inactive, tim23-1 inh inactive, NLRP3 yeast inh inactive, NALP1 inh inactive and tim10-1 confirm 35.
Screening CC(=O)Nc1ccc(S(=O)(=O)N(Cc2ccco2)Cc2cc3ccccc3[nH]c2=O)cc1 returned tim10-1 inh inactive, TIM10 inh inactive, tim23-1 inh inactive, NLRP3 yeast inh inactive and NALP1 inh inactive.
Screening Cc1nn2c(N3CCOCC3)c3c(nc2c1-c1ccccc1)CCCC3 returned tim10-1 inh inactive, TIM10 inh inactive, tim23-1 inh inactive, NLRP3 yeast inh inactive and NALP1 inh inactive.
Screening CC1CCc2nc(NC(=O)C3COc4ccccc4O3)sc2C1 (centres undefined) returned tim10-1 inh 49, TIM10 inh inactive, tim23-1 inh inactive, NLRP3 yeast inh inactive, NALP1 inh inactive and tim10-1 confirm inactive.
CC(C)(C)c1ccc(/C=C2\Oc3cc(O)ccc3C2=O)cc1 was read as tim10-1 inh inactive, TIM10 inh inactive, tim23-1 inh inactive, NLRP3 yeast inh inactive and NALP1 inh inactive.
For c1ccc(-c2cc(-c3nnco3)c3ccccc3n2)nc1 the results were tim10-1 inh 40, TIM10 inh inactive, tim23-1 inh inactive, NLRP3 yeast inh inactive, NALP1 inh inactive and tim10-1 confirm inactive.
Screening CCCN(CCC)c1ncnc2nc[nH]c12 returned tim10-1 inh 45, TIM10 inh inactive, tim23-1 inh inactive, NLRP3 yeast inh inactive, NALP1 inh inactive and tim10-1 confirm inactive.
For C=CCn1c2ccccc2c2nnc(SCc3ccc4nonc4c3)nc21 the results were tim10-1 inh inactive, TIM10 inh inactive, tim23-1 inh inactive, NLRP3 yeast inh inactive and NALP1 inh inactive.
Screening Cn1nc(-c2ccc(C(=O)NCCO)cc2)c2ccccc2c1=O returned tim10-1 inh inactive, TIM10 inh inactive, tim23-1 inh inactive, NLRP3 yeast inh inactive and NALP1 inh inactive.
For CCN(CC)c1ccc(-c2nnc(SCC(=O)Nc3ccccc3C#N)n2-c2ccccc2)cc1 the results were tim10-1 inh 42, TIM10 inh inactive, tim23-1 inh inactive, NLRP3 yeast inh inactive, NALP1 inh inactive and tim10-1 confirm inactive.
Screening COCOc1ccc(C=O)c(O)c1 returned tim10-1 inh inactive, TIM10 inh inactive, tim23-1 inh inactive and NLRP3 yeast inh inactive.
O=C(COC(=O)CC(c1ccccc1)c1ccccc1)Nc1c(F)cccc1F was read as tim10-1 inh inactive, TIM10 inh inactive, tim23-1 inh inactive, NLRP3 yeast inh inactive and NALP1 inh inactive.
`Cc1ccccc1SCC(=O)Nc1cccc(C#N)c1` gave tim10-1 inh 44, TIM10 inh inactive, tim23-1 inh inactive, NLRP3 yeast inh inactive, NALP1 inh inactive and tim10-1 confirm inactive.
`Cc1ccc(OC(C)C(=O)N=Nc2c(O)[nH]c3ccc([N+](=O)[O-])cc23)cc1` (centres undefined) gave tim10-1 inh 44, TIM10 inh inactive, tim23-1 inh inactive, NLRP3 yeast inh inactive, NALP1 inh inactive and tim10-1 confirm inactive.
`C/C(=N\NC(=S)NCc1ccccc1)c1ccc(C(C)(C)C)cc1` gave tim10-1 inh 42, TIM10 inh inactive, tim23-1 inh inactive, NLRP3 yeast inh inactive, NALP1 inh inactive and tim10-1 confirm inactive.
Screening COc1ccccc1CNC(=O)CN1C(=O)NC2(CCCCCCC2)C1=O returned tim10-1 inh inactive, TIM10 inh inactive, tim23-1 inh inactive and NLRP3 yeast inh inactive.
O=c1nc(/C=C/c2ccc(-c3ccc(F)cc3)o2)cc(C(F)(F)F)[nH]1 was read as tim10-1 inh 47, TIM10 inh inactive, tim23-1 inh inactive, NLRP3 yeast inh inactive, NALP1 inh inactive and tim10-1 confirm 31.
`CCOC(=O)C1=C(N)Oc2ccc3ccccc3c2C1c1ccc(O)cc1` (centres undefined) gave tim10-1 inh inactive, TIM10 inh inactive, tim23-1 inh inactive, NLRP3 yeast inh inactive and NALP1 inh inactive.
